Counter-ions that a name gives are not always drawn.
tested on: Saccharomyces cerevisiae; experiment: fraction of cells in G1 phase (DNA content, flow cytometry); higher = more cells with unreplicated DNA (G1 delay); conditions: temperature: 30 C; YPD; JTY2953 pdr5 snq2 (sensitized); drug added to: cultures diluted from stationary phase; 6-7 h
Outline: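 S. cerevisiae in YPD at 30°C was treated with library drugs, with DMSO-only wells as reference. Sensitized JTY2953 cultures diluted 1∶200 from overnight received a final 20 µg/ml and were fixed after 6–7 h; other runs dosed dividing JTY2953 (fixed 6 h later) or BY4741 (4.33 h later). Ethanol-fixed cells were stained with SYTOX Green and 10,000 events read by flow cytometry. G1 fraction is the Dean-Jett-Fox G1 peak area over G1 plus G2/M areas.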

SMILES | fraction of cells in G1 phase
Cn1ccnc1S [Methimazole] (175.178 µM) | 0.473
COC(=O)C1=C(C)NC(C)=C(C(=O)OCCCN2CCC(c3ccccc3)(c3ccccc3)CC2)[C@H]1c1cccc([N+](=O)[O-])c1 [Niguldipine HCl] (30.9502 µM) | 0.684
Cc1ccc(S(=O)(=O)NC(=O)NN2CC3CCCC3C2)cc1 (stereo not given) [Gliclazide] (61.8397 µM) | 0.51
CCOC(=O)N1CCC(=C2c3ccc(Cl)cc3CCc3cccnc32)CC1 [Loratadine] (52.2338 µM) | 0.778
COc1ccc(C(=O)NCc2cccnc2)cc1C(=O)NCc1cccnc1 [Picotamide] (53.1323 µM) | 0.459
CC(C)(C)NC[C@H](O)COc1nsnc1N1CCOCC1 [Timolol maleate (s)] (63.2061 µM) | 0.499
CCC[S+]([O-])c1ccc2[nH]c(NC(=O)OC)nc2c1 (stereo not given) [Ricobendazole] (71.0895 µM) | 0.485
CC(C)NCC(O)COc1ccc(CCOCC2CC2)cc1 (stereo not given) [Betaxolol HCl] (65.054 µM) | 0.525
CC[C@@H]1C(=O)OC[C@@H]1Cc1cncn1C [Pilocarpine HCl] (96.0327 µM) | 0.526
CC(=O)OCC(=O)[C@@]1(O)CC[C@H]2[C@@H]3CCC4=CC(=O)CC[C@]4(C)[C@H]3[C@@H](O)C[C@@]21C [Hydrocortisone 21-acetate] (49.4428 µM) | 0.494
Cc1onc(-c2ccccc2)c1C(=O)N[C@@H]1C(=O)N2[C@@H]1SC(C)(C)[C@@H]2C(=O)O [Oxacillin sodium monohydrate] (49.9455 µM) | 0.486
Clc1ccc(CCC(Cn2ccnc2)Sc2c(Cl)cccc2Cl)cc1 (stereo not given) [Butoconazole nitrate] (42.123 µM) | 0.904
Clc1ccc2c(c1)CCc1cccnc1C2=C1CCNCC1 [Desloratadine] (64.3439 µM) | 0.5
CC(C(=O)O)c1cccc(Oc2ccccc2)c1 (stereo not given) [Fenoprofen] (82.5501 µM) | 0.502
CN(C)CCOc1ccc(/C(=C(/CCCl)c2ccccc2)c2ccccc2)cc1 [Toremifene] (49.2645 µM) | 0.901
